# GRP78 ERSR act: qHTS for Inducers of the Endoplasmic Reticulum Stress Response (ERSR) in Human Glioma: qHTS | Potency, µM, actives largely listed as activators | U87-MG GRP78 promoter luciferase reporter, 16 h | 420,000 tested, 0.02% active | AID 602332, 2012; also: series mostly up to about 76 µM; nearly all actives have a fitted effect of over 35% in size
#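 Stably transfected U87-MG glioma cells carrying a GRP78-based luciferase sensor; 16 h compound incubation. Luminescence end-point read 10 min after Bright-Glo addition at room temperature.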
# aSyn yeast inh: qHTS of alpha-syn Inhibitors; Yeast expressing alpha-synuclein, growth rescue, BacTiter-Glo, 24 h; Potency, µM (series often up to 46.1 µM), actives largely listed as activators; 370,000 tested, 0.14% active; also: nearly all actives have a fitted effect of over 65% in size
#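 Rescue of yeast growth: cells expressing toxic alpha-synuclein, induced in galactose at OD600 0.02, incubated with compound 24 h at 30 C. ATP luminescence quantified growth; inhibitors of toxicity appear as activators.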
# MBNL1 CUG block: qHTS Assay for Inhibitors of MBNL1-poly(CUG) RNA binding | AID 2675, 2010 | Muscleblind-like protein 1 (Homo sapiens), Q9NR56 | TR-FRET MBNL1-His/biotin-(CUG)12 binding, 665/545 ratio | 280,000 tested, 0.036% active | Potency, µM (top dose mostly 57.5 µM), most hits filed as inhibitors; active = well fitted inhibition curve with a large enough effect in the signal ratio, with a control signal flat, not every such curve was filed as active; inconclusive = small, poorly fitted or top-dose-only effect, or effect the other way, or a change in a side signal; inactive = no such curve, though single readings can be large or run the other way; the % refers to the signal ratio
# Target sequence (Q9NR56 whole entry, looked up): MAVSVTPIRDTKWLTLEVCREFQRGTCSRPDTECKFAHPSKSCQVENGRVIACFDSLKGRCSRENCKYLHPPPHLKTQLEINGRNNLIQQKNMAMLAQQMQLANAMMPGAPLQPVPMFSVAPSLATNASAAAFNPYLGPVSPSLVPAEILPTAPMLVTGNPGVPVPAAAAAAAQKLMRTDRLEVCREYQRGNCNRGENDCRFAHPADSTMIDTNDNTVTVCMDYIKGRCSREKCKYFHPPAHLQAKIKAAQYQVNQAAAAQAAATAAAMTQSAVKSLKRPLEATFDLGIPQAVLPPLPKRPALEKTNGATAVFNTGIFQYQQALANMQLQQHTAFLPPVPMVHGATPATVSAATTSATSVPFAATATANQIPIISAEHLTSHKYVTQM
#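 His-tagged MBNL1 binding to biotinylated (CUG)12 RNA was measured by TR-FRET using terbium anti-His antibody (0.055 ng/ul final) and streptavidin-XL665 (5 nM final). Compounds were titrated 92 nM to 58 uM; 60 min at room temperature.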
# TDP43 rescue: qHTS of TDP-43 Inhibitors. TDP-43 expressing yeast growth rescue, BacTiter-Glo, 24 h. Potency, µM (top dose mostly 46.1 µM), actives largely listed as activators. 410,000 tested, 1.8% active. AID 652104, 2013; also: nearly all actives have a fitted effect of over 50% in size
#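 Galactose-induced TDP-43 yeast, OD600=0.02, compound pinned; 24 hr, 30 deg C; BacTiter-Glo luminescence for growth. Inhibitors of TDP-43 toxicity read as activators.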
# Abeta yeast res: qHTS for compounds that reverse cellular toxicity of Amyloid beta (A-beta) peptide in yeast: Primary Screen | yeast expressing A-beta42, growth rescue, OD600, 48 h; response scale: 0% DMSO, 100% iron-clioquinol control | Potency, µM (series often up to 46.1 µM), actives largely listed as activators | 410,000 tested, 0.063% active | AID 1347071, 2019; also: nearly all actives have a fitted effect of over 55% in size
#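 Yeast A-beta toxicity model in growth medium with pinned compounds, 48 h at 30 C; growth read as absorbance at 600 nm. Normalized to FeCl3/clioquinol equimolar mix (positive) and DMSO (negative).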
# FUS suppressor: qHTS for Suppressors of FUS Proteinopathy: Primary screen using FUS-linked yeast assay. S. cerevisiae FUS-expressing, growth rescue, OD600, 24 h. Potency, µM (highest dose often 76.6 µM), actives largely listed as activators. 390,000 tested, 0.24% active; also: nearly all actives have a fitted effect of over 55% in size
#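 Compound concentration series was pinned onto galactose-induced FUS-expressing yeast seeded at OD 0.005. Plates sat 24hr at 30C; absorbance at 600 nm gave growth. DMSO served as background control.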
# MBNL1 TRFRET: qHTS Assay for Inhibitors of MBNL1-poly(CUG) RNA binding: Initial hit validation from the primary screen; TR-FRET MBNL1-His / biotin-(CUG)12 binding, 60 min; AID 493199, 2011; Potency, µM (titrated, usually from 57.6 µM), usual class: inhibitors; shares compounds with MBNL1 CUG block; 140 tested, 50% active
# MBNL1 AlphaScrn: qHTS Assay for Inhibitors of MBNL1-poly(CUG) RNA binding: Initial hit validation in AlphaScreen assay for MBNL1-(CUG)12 binding. shares compounds with MBNL1 CUG block. AlphaScreen MBNL1-His / biotin-(CUG)12 binding. Potency, µM (doses to about 57.7 µM), actives largely listed as inhibitors. 140 tested, 30% active. AID 493205, 2011
# MBNL1 HTRF CS: qHTS Assay for Inhibitors of MBNL1-poly(CUG) RNA binding: Counterscreen HTRF assay; shares compounds with MBNL1 CUG block; His-Menin/biotin-MLL peptide TR-FRET counterscreen; Potency, µM (doses to about 57.6 µM), most hits filed as inhibitors; 120 tested, 20% active; AID 651843, 2012
# A number is an active result; n = inactive; u = inconclusive; x = not tested or not shown. Most compounds without a hit are left out; they make up all but 2% or so of the library. Unless noted, calls follow the shape of the dose curve; as a rule, active = well fitted curve in the direction sought with a large enough effect; inconclusive = small, poorly fitted or top-dose-only effect, or another doubt; inactive = no such curve, though single readings can be large; an effect the other way counts as inactive or inconclusive.
SMILES,GRP78 ERSR act,aSyn yeast inh,MBNL1 CUG block,TDP43 rescue,Abeta yeast res,FUS suppressor,MBNL1 TRFRET,MBNL1 AlphaScrn,MBNL1 HTRF CS
Cc1oc(-c2cccc(NC(=O)c3ccccn3)c2)nc1CNC(=O)c1ccc(C(F)(F)F)cc1,n,x,x,x,x,x,x,x,x
O=C(CSc1n[nH]c(-c2ccncc2)n1)NC1CCS(=O)(=O)C1 (configuration not stated),n,n,7.9µM,n,n,u,10µM,n,u
N#Cc1ccc(/C=C2\CC3(OC(=O)c4ccc(Cl)cc4)CCCN2C3)cc1 (configuration not stated),x,x,x,x,x,n,x,x,x
C=CCn1c(NS(=O)(=O)c2ccccc2)c(S(=O)(=O)c2ccc(C)cc2)c2nc3ccccc3nc21,n,n,20µM,n,n,x,n,u,n
CC(=O)c1ccc(NC(=O)Nc2cccnc2)cc1,n,n,28µM,n,n,n,21µM,n,29µM
COc1cccc(-c2ccnc(-n3ncc(C(=O)N(C)CCc4ccccn4)c3C)n2)c1,n,x,x,x,x,x,x,x,x
COc1ccccc1NC(=O)Nc1ccnn1Cc1cccs1,n,n,4µM,n,n,n,1.3µM,0.65µM,10µM
Cc1cc(NS(=O)(=O)c2ccc(NC(=O)Cc3ccc(Cl)c(F)c3)cc2)no1,x,x,x,x,x,n,x,x,x
CN(CCc1ccccn1)C(=O)Cn1nc(-c2ccccc2)ccc1=O,x,x,x,x,x,n,x,x,x
CCOC(=O)CCCCC(=O)c1[nH]c(=O)[nH]c1Cn1cnc2ccccc21,n,n,10µM,n,n,n,10µM,2.6µM,26µM
COC[C@@H](OC(C)=O)[C@H]1OCc2ccccc2[C@@H]1/C=C/c1ccccc1,x,x,x,x,x,n,x,x,x
CCC(=O)N[C@@H]1c2ccccc2C2(CCN(Cc3ccccn3)CC2)[C@H]1OC,n,x,x,x,x,x,x,x,x
COC(=O)c1ccc(=O)c2nc3/c(=C/O)c(O)cc(=O)c3[nH]c12,n,n,u,n,n,n,0.26µM,0.29µM,n
CCOC(=O)CC[C@H]1CC[C@]2(CCCN(S(=O)(=O)C3CCCCC3)C2)O1,x,x,x,x,x,n,x,x,x
Cc1ccc(CCNC(c2ccc(F)cc2)c2nnc(-c3ccccc3Cl)o2)cc1 (configuration not stated),n,x,x,n,n,n,x,x,x
COc1ccc(C)cc1S(=O)(=O)Nc1ccc(F)c(Cl)c1,n,n,25µM,18µM,n,n,n,n,n
COc1cc(C(=O)Nc2ccc3nc(N4CCN(C)CC4)cc(C)c3c2)cc(OC)c1OC,n,n,22µM,n,n,n,10µM,n,29µM
Cc1ccc2cc(C)c3nnc(SCC(=O)c4cccs4)n3c2c1C,n,n,u,u,n,n,x,x,x
COc1ccccc1NC(=O)Nc1ccnn1C1CCCCC1,n,n,n,n,n,n,n,n,n
COc1cc2nc(N(C)C)c(CNC3CCOC(C)(C)C3)cc2c(OC)c1OC (configuration not stated),n,x,x,x,x,x,x,x,x
CN1CCc2cc(NC(=O)Nc3cccnc3)ccc21,n,n,x,x,x,x,u,n,x
Cc1ccc(S(=O)(=O)c2ccc([N+](=O)[O-])cn2)cc1,n,n,u,u,n,n,x,x,x
CN1C(=O)C[C@@](C#N)(C(=O)NCC(F)(F)F)[C@H]1c1ccccc1,x,x,x,x,x,n,x,x,x
O=C(O)CCCCCCCC(=O)O,n,n,20µM,u,n,n,u,u,n
CC(C)c1ccc(NC(=O)CSC2=Nc3ccccc3C3=NC(CCC(=O)NC4CCCCC4)C(=O)N23)cc1 (configuration not stated),n,x,x,n,n,n,x,x,x
SMILES,GRP78 ERSR act,aSyn yeast inh,MBNL1 CUG block,TDP43 rescue,Abeta yeast res,FUS suppressor,MBNL1 TRFRET,MBNL1 AlphaScrn,MBNL1 HTRF CS
COc1ccc(-n2c(C)cc(/C=C3\SC(=S)N(Cc4ccco4)C3=O)c2C)cc1,n,n,x,n,n,n,x,x,x
O=S(=O)(N/N=C\c1ccc(-c2ccccc2Cl)o1)c1ccccc1,n,u,20µM,u,n,n,n,n,n
CCCCN1CN2Cc3cc(OC)ccc3C2CS1(=O)=O (configuration not stated),x,x,x,x,x,n,x,x,x
CCO/C=C1/C(=O)N(Cc2ccccc2)C(=O)c2ccccc21,n,n,16µM,u,n,x,n,52µM,n
Cc1cnc(SCC2CCCO2)nc1C1CCCN(C(=O)c2ccc(S(N)(=O)=O)cc2)C1 (configuration not stated),n,x,x,x,x,x,x,x,x
CCCCN1C(=O)NC2NC(=O)NC21 (configuration not stated),n,n,5.6µM,n,n,n,3.3µM,1.2µM,u
C[C@@H]1O[C@@H](OC[C@H]2O[C@@H](Oc3c(-c4ccc(O)c(O)c4)oc4cc(O)cc(O)c4c3=O)[C@H](O)[C@@H](O)[C@@H]2O)[C@H](O)[C@H](O)[C@H]1O,n,n,u,n,n,n,u,u,n
COc1ccc(NC(=O)CSc2nc(C)cc(C)c2C(=O)Nc2cccc(C)c2)cc1,n,x,x,n,n,n,x,x,x
Cc1c(C(=O)NCC2(c3ccccc3)CCOCC2)cnn1-c1nccc(-c2ccco2)n1,n,x,x,x,x,x,x,x,x
CC(=O)N1CCN(C(=O)CCn2nnc3ccccc32)CC1,x,x,x,x,x,n,x,x,x
Cc1nn(C)c(C)c1/C=C/C(=O)O,n,n,n,n,n,n,x,x,x
COc1ccc(C(c2c(C)[nH]n(-c3ccccc3)c2=O)c2c(C)[nH]n(-c3ccccc3)c2=O)cc1OC,n,n,40µM,n,n,x,u,u,n
CCn1c(SCC(=O)Nc2nc(C)c(C)s2)nnc1-c1cccs1,n,n,40µM,n,n,n,n,n,n
COC(=O)C1=C(C(=O)OC)[C@]2([C@@H]3CC=CCN[C@@H](Cc4ccccc4)C(=O)N3Cc3ccccc3)C=C[C@H]1O2,n,n,x,n,n,n,x,x,x
